Screening data (PubChem)
An excerpt weighted towards active compounds, which were near 3.5% of everything screened.
rCAG RNA binder – r(CAG) repeat RNA binding. TO-PRO-1 dye displacement fluorescence. inhibition, % at 3 µM. 1.3% of 370,000 active. AID 651821;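 active means inhibition above the plate cutoff, the mean of all test compounds on that plate plus 3 SD, cut at about 35% in these data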;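 further: higher means more dye released from RNA so lower well fluorescence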
LEDGF integ inh – blocks HIV-1 LEDGF/p75-dependent DNA integration. AID 743269. TR-FRET IN-LEDGF/p75 DNA integration, Eu/Cy5. 0.64% of 370,000 active. inhibition, % at 3.7 µM;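 active means inhibition above the screen-wide mean plus 3 SD, cut at about 13% in these data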;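 further: signal is the Cy5 over europium emission ratio at 671 and 618 nm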
MBD2 inh – inhibitors of human MBD2 binding to methylated oligonucleotide | Q9UBB5 | TR-FRET | inhibition, % at 4.4 µM | 0.31% of 370,000 active; in the data active means inhibition above about 13%
PG9 Ab binder – binds the HIV-1 gp120 antibody PG9. TR-FRET gp120-PG9 antibody binding. inhibition, % at 6.7 µM. 0.43% of 360,000 active. AID 624416; in the data active means inhibition above about 8.5%
DNMT1 inh – inhibitors of human DNMT1. DNMT1 molecular beacon, Hinp1I cleavage, fluorescence. inhibition (reported as % activation of signal), % at 10 µM. AID 588458. P26358. 0.83% of 360,000 active; in the data active means inhibition above about 50%
UHRF1 binding – human UHRF1 methylated DNA binding inhibitors | Q96T88 | UHRF1 binding to methylated oligo, TR-FRET | inhibition, % at 4.4 µM | 0.75% of 370,000 active; in the data active means inhibition above about 21%;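 further: UHRF1 SRA domain binding a hemimethylated CpG hairpin DNA probe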
DNMT1 confirm – DNMT1 inhibition confirmation, single concentration; shares compounds with DNMT1 inh; DNMT1 molecular beacon HinP1I cleavage, fluorescence; inhibition, % at 10 µM; 8% of 2,300 active;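 active means average inhibition of at least 30% in the single-concentration confirmation test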
Beacon interf – shows spectral interference in the DNMT1 beacon assay; shares compounds with DNMT1 inh; DNMT1 molecular beacon spectral interference counterscreen, fluorescence 485/520; activation (fluorescence interference), % at 10 µM; 1% of 2,300 active; AID 602387;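 active means activation of at least 30% at 10 µM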;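 further: DNMT1 catalytic domain with a HinP1I cleavage step and a FAM/dabcyl DNA beacon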
A number is an active result; - = inactive; . = no result given.

SMILES | rCAG RNA binder | LEDGF integ inh | MBD2 inh | PG9 Ab binder | DNMT1 inh | UHRF1 binding | DNMT1 confirm | Beacon interf
Cc1ccccc1Cn1c(=O)n(CCCC(=O)NCc2ccco2)c(=O)c2sccc21 | - | - | - | - | - | - | . | .
O=[N+]([O-])c1cc(F)cc(F)c1Nc1cc(F)cc(F)c1 | - | - | - | - | - | - | . | .
O=C(Nc1ccc2c(c1)Cc1ccccc1-2)NC1CCCCN(Cc2cccc(Cl)c2)C1=O (stereo unspecified) | - | - | - | . | . | - | . | .
COc1cccc2sc(Nc3nc(-c4cc5ccccc5oc4=O)cs3)nc12 | - | - | - | - | - | - | . | .
O=C(c1ccc(Cl)c([N+](=O)[O-])c1)N1CCN(S(=O)(=O)c2ccc(Cl)cc2)CC1 | - | - | - | - | - | - | . | .
COc1ccc(C(=O)NC(=S)Nc2nnn(C)n2)cc1 | - | - | - | - | 86 | - | - | -
CC(C)c1ccc(NC(=O)C(c2ccccc2)N2CCOCC2)cc1 (stereo unspecified) | - | - | - | - | 71 | - | - | -
Cc1cc(C(=O)C(C)Cl)c(C)n1Cc1ccco1 (stereo unspecified) | - | - | - | - | 65.2 | - | - | -
Cc1cc(=O)oc2n[nH]c(-c3ccccc3)c12 | - | - | - | - | - | - | . | .
CCN(C[C@H]1[C@@H](c2ccc(C3=CCCC3)cc2)[C@H](CO)N1c1nc(C)c(C)s1)S(=O)(=O)c1ccccc1[N+](=O)[O-] | - | - | - | . | . | - | . | .
C=CCn1c(CSc2ccccc2[N+](=O)[O-])n[nH]c1=S | - | - | - | - | 70 | - | - | -
COc1ccc(N2Cc3cccc(C(=O)NC(C)CCc4ccco4)c3C2=O)cc1 (stereo unspecified) | - | - | - | - | 76.7 | - | - | -
Cc1ccc(-c2cc(C(F)F)n3ncc(C(=O)NCc4ccco4)c3n2)cc1 | - | - | - | - | 76.5 | - | - | -
CCOc1ccc2ccccc2c1CNc1nnnn1CC | - | - | - | - | 92.2 | - | - | -
COC(=O)[C@]12C[C@H](CC(=O)NCc3ccc(OC)c(OC)c3)C(=O)N(Cc3ccc(Cl)cc3Cl)C1=C[C@H](COCc1ccccc1)O[C@@H]2C | - | - | - | . | . | - | . | .
O=C(Nc1ccc([N+](=O)[O-])cc1)c1ccccc1F | - | - | - | - | - | - | . | .
O=C1c2ccccc2C(=O)N1CCc1c(-c2[nH]c3ccccc3c2CCN2C(=O)c3ccccc3C2=O)[nH]c2ccccc12 | - | - | - | - | 56 | - | - | -
O=C1NC[C@@H](CCCCN2CCN(CCC3CCCCC3)C(=O)C2=O)N(CCC2CCCCC2)C1=O | - | - | - | - | . | - | . | .
C/C(=N/NC(=O)c1cccc(Br)c1)C1CC2CCC1C2 (stereo unspecified) | - | - | - | - | - | - | . | .
O=C(Nc1ccc(N2CCCC2)cc1)c1ccccc1[N+](=O)[O-] | - | - | - | - | 70 | - | - | -
NC(=O)CC(NC(=O)Cc1ccc(Br)cc1)c1ccc(NCCc2ccc(Cl)cc2)c([N+](=O)[O-])c1 (stereo unspecified) | - | - | - | - | 58 | - | - | -
CCCc1nc2ccc(C)cn2c1Cc1ccccc1 | - | - | - | - | - | - | . | .
O=C1NC[C@H](CCCCN2C[C@H](Cc3ccc(O)cc3)N(CCc3ccc(O)cc3)C(=O)C2=O)N(CCc2ccccc2)C1=O | - | - | - | - | . | - | . | .
CCOc1ccc(NC(=O)CCCc2cc(-c3ccc(OCC)cc3)on2)cc1 | - | - | - | - | 57 | - | - | -
NC(=O)COC(=O)CCCSc1nc2ccccc2s1 | - | - | - | - | - | - | . | .
SMILES | rCAG RNA binder | LEDGF integ inh | MBD2 inh | PG9 Ab binder | DNMT1 inh | UHRF1 binding | DNMT1 confirm | Beacon interf
CC(C)c1nc2sc3c(SCC(=O)NCc4ccco4)ncnc3c2c2c1CCC2 | - | - | - | - | 83.2 | - | - | -
COCC1CCN(C(=O)C2CCC(=O)N(Cc3ccc(Cl)cc3)C2)CC1 (stereo unspecified) | - | - | - | - | - | - | . | .
COc1ccc(NC(=O)c2cc(-c3ccco3)nc3ccccc23)cn1 | - | - | - | - | - | - | - | -
COc1cc(O)c(C(CC(=O)N2CC(C)OC(C)C2)c2ccc3c(c2)OCO3)c(OC)c1 (stereo unspecified) | . | - | - | . | . | - | . | .
COc1ccc(/C=C(\C#N)C(=O)NCc2cccnc2)cc1OC | - | - | - | - | - | - | . | .
O=C(COc1ccccc1[N+](=O)[O-])N1CCN(c2ccccn2)CC1 | - | - | - | - | - | - | . | .
O=[N+]([O-])c1ccc(/C=N/Nc2nc(N3CCCCCC3)nc(N3CCCCCC3)n2)o1 | - | - | - | - | 66.1 | - | - | -
CN(C)CCN(C(=O)C1=COCCO1)c1nc2ccc(F)cc2s1 | - | - | - | - | - | - | . | .
CSc1nnc(-c2ccncc2)n1/N=C/c1cn(-c2ccccc2)nc1-c1ccc(Cl)cc1 | - | - | - | - | - | - | . | .
O=C(Cc1ccccc1Cl)Nc1ccc(S(=O)(=O)Nc2nccs2)cc1 | - | - | - | - | - | - | . | .
Cc1ccc(NC(=O)CSc2nsc(SCC(=O)Nc3ccc(C)cc3C)c2C#N)c(C)c1 | - | - | - | - | 52 | - | - | -
O=C(CNC(=O)Cc1ccccc1)NCC(=O)OCc1ccccc1 | - | - | - | - | 68 | - | - | -
Cc1cc(C)n(-c2nc(Nc3ccccc3)nc(-n3nc(C)cc3C)n2)n1 | - | - | - | - | 64.0 | - | - | -
c1ccc(-c2cnn3c(-c4ccccc4)c(-c4ccccc4)nc3n2)cc1 | - | - | - | - | 177.5 | - | - | 59.9
O=C(c1cc2cc(Cl)ccc2oc1=O)N1CCN(c2ccccn2)CC1 | - | - | - | - | 89 | - | - | -
Nc1c(C(=O)NCc2ccc3c(c2)OCO3)c2nc3ccccc3nc2n1CCCN1CCOCC1 | - | - | - | - | 62 | - | - | -
COc1cc(NC(=O)c2ccccc2)c(C)cc1NC(=O)CSc1nnc(-c2ccccc2F)n1-c1ccc(C)cc1 | - | - | - | . | . | - | . | .
CCN(C(=O)Cn1c(=O)n(-c2cc(OC)c(OC)c(OC)c2)c(=O)c2ccccc21)c1cccc(C)c1 | - | - | - | - | 130 | - | - | -
O=C(CCc1ccc(S(=O)(=O)N2CCOCC2)cc1)OCc1nc2ccccc2s1 | - | - | - | - | 99 | - | - | -
O=C(c1ccccc1)N1N=C(c2ccccc2)CC1c1cccs1 (stereo unspecified) | - | - | - | - | 89 | - | - | -
CC(C)NC(=S)NN(c1ccccc1)c1ccccc1 | - | - | - | - | 108 | - | - | -
COc1ccc(C2c3c(-c4ccccc4O)n[nH]c3C(=O)N2Cc2ccco2)cc1 (stereo unspecified) | - | - | - | - | 66.3 | - | - | -
CCOC(=O)CNC(=O)CSc1nc(-c2ccc(OC)cc2)ns1 | - | - | - | - | - | - | . | .
